From PubChem BioAssay (Tox21)
Inconclusive results are not listed. A call without a number means that no potency is given here. The source made the active and inactive calls. Calls follow the shape of the dose curve; as a rule, active = well fitted cell-killing curve with a large enough effect in the repeat runs; inconclusive = weak or mixed curves, or effect the other way; inactive = no such curve, though single readings can be large or run the other way.

Assay: qHTS assay to identify small molecule antagonists of the glucocorticoid receptor (GR) signaling pathway - cell viability counter screen (AID 720693); also: nearly all actives have a fitted effect of over 55% in size
Details: GR-bla HeLa viability, CellTiter-Glo luminescence, 18 h, with 5 nM dexamethasone present; series mostly up to 58.5 µM
Excerpt: National Center for Advancing Translational Sciences [NCATS]
NIH Chemical Genomics Center [NCGC]
U.S. Environmental Protection Agency [EPA]
National Institutes of Environmental Health Sciences [NIEHS]
National Toxicology Program [NTP]
U.S. Food and Drug Administration [FDA]
The Glucocorticoid receptor (GR) is one of the members of the nuclear receptor family of ligand-dependent transcription factors. GR plays a critical role in carbohydrate, protein and lipid metabolisms and programmed cell death. CellSensor GR-bla HeLa cell line (Invitrogen) contains a beta-lactamase reporter gene under the control of the glucocorticoid response element stably integrated into HeLa cells, a cervical cancer cell line that expresses glucocorticoid receptor. The activation of the reporter gene under culture conditions can be detected by fluorescence intensity. This cell line has been used to screen the Tox21 10K compound library and to identify the compounds that inhibit the GR signaling. The cytotoxicity of the Tox21 compound library against the GR-bla HeLa cell line was tested in parallel by measuring the cell viability using CellTiter-Glo assay in the same wells.
Tox21 Assay Protocol Summary:
The GR-bla HeLa cells were dispensed at 1500 cells/5 ul/well in 1536-well black wall/clear bottom plates using a Multidrop Combi (ThermoFisher Scientific, Waltham, MA) dispenser. After the assay plates were incubated at a 37 C/5% CO2 incubator for 4 hours, 23 nL of compounds dissolved in DMSO, positive controls or DMSO only was transferred to the assay plate by a pintool station (Kalypsys, San Diego, CA), followed by addition of 1 uL of dexamethasone (5 nM, final concentration in the well). The plates were incubated at 37 C for 18 hours. After 1 uL of LiveBLAzerTM B/G FRET substrate was added using a Flying Reagent Dispenser (Aurora Discovery, San Diego, CA), the plates were incubated at room temperature (RT) for 2 hours, and fluorescence intensity was measured by an Envision plate reader (PerkinElmer, Shelton, CT). After measurement of bla assay, 3 ul CellTiter-Glo (Promega, Madison, WI) was added to measure the cytotoxicity and the plates were then incubated at RT for 30 min. The luminescence was measured using a ViewLux (Perkin Elmer) plate reader.
Potency is read from the fitted curve at half-maximal effect.

Row | Compound | Potency
1 | CC(=O)OCC(=O)[C@H]1CC[C@H]2[C@@H]3CCC4=CC(=O)CC[C@]4(C)[C@H]3CC[C@]12C | inactive
2 | CO[Si](C)(OC)OC | inactive
3 | O=S(=O)(c1ccccc1)c1ccc(Cl)cc1 | inactive
4 | CCC(C(=O)OCCOCCN(CC)CC)c1ccccc1 (stereo not given) | inactive
5 | CC1(C)O[C@@H]2C[C@H]3[C@@H]4CCC5=CC(=O)C=C[C@]5(C)[C@H]4[C@@H](O)C[C@]3(C)[C@]2(C(=O)CO)O1 | inactive
6 | O=C(CCC1CCN(Cc2ccccc2)CC1)c1ccc2c(c1)NCCCC2 | inactive
7 | O=C(O)c1cccc(O)c1 | inactive
8 | C[Si]1(C)O[Si](C)(C)O[Si](C)(C)O1 | inactive
9 | O=C(O)c1cccnc1C(=O)O | inactive
10 | O=C(Nc1ccccc1)Nc1ccccc1 | inactive
11 | Fc1c(F)c(F)c(Br)c(F)c1F | inactive
12 | CC(CCc1ccc2c(c1)OCO2)NN (stereo not given) | inactive
13 | CCN(Cc1cccc(S(=O)(=O)O)c1)c1ccc(C(=C2C=CC(=[N+](CC)Cc3cccc(S(=O)(=O)[O-])c3)C=C2)c2ccccc2)cc1 | inactive
14 | O=C(CCCCCCCCC#CI)Oc1ccccc1 | inactive
15 | CO[C@H]1C=CO[C@@]2(C)Oc3c(C)c(O)c4c(O)c(c5c(c4c3C2=O)=NC2(CCN(CC(C)C)CC2)N=5)NC(=O)/C(C)=C\C=C/[C@H](C)[C@H](O)[C@@H](C)[C@@H](O)[C@@H](C)[C@H](OC(C)=O)[C@@H]1C | inactive
16 | CO[C@@]12[C@H](COC(N)=O)C3=C(C(=O)C(C)=C(N)C3=O)N1C[C@@H]1N[C@@H]12 | 23.9 µM (active)
17 | CCOC(=O)c1ccccc1C | inactive
18 | CC1=C(C=O)C(C)(C)CCC1 | inactive
19 | O=C1NCCN1 | inactive
20 | C[Si](NC1CCCCC1)(NC1CCCCC1)NC1CCCCC1 | inactive

Row | Compound | Potency
21 | O=c1[nH]c2ccc(S(=O)CCN3CCC(Cc4ccc(F)cc4)CC3)cc2o1 (stereo not given) | inactive
22 | Cc1ccc(S(=O)(=O)NC2CCCCC2)cc1 | inactive
23 | CC(=O)CC(c1ccc([N+](=O)[O-])cc1)c1c(O)c2ccccc2oc1=O (stereo not given) | inactive
24 | CCOC(=O)/C=C/C(=O)O | inactive
25 | O=C(CCCCCCC(=O)Nc1ccccc1)NO | inactive
26 | Cc1oc(C)c(C(=O)Nc2ccccc2)c1C | inactive
27 | c1cnc2c(n1)CCCC2 | inactive
28 | CC1=C(/C=C/C(C)=C\C=C\C(C)=C\C(=O)O)C(C)(C)CCC1 | inactive
29 | CC(=O)[C@H]1CC[C@H]2[C@@H]3C[C@H](C)C4=CC(=O)CC[C@]4(C)[C@H]3[C@@H](O)C[C@]12C | inactive
30 | CCOC(=O)c1ccccc1OC | inactive
31 | CCOC(=O)[C@@H](C)Oc1ccc(Oc2nc3ccc(Cl)cc3o2)cc1 | inactive
32 | Cc1cc(OI)c(C(C)C)cc1-c1cc(C(C)C)c(OI)cc1C | inactive
33 | O=C(C(=O)c1ccccc1)c1ccccc1 | inactive
34 | NC(=O)Nc1ccc(Cl)cc1 | inactive
35 | CC(=O)Nc1ccccc1C | inactive
36 | COc1cc2[nH]c(=O)[nH]c(=O)c2cc1OC | inactive
37 | CCn1nc(C)c2c1C(=O)NCC(c1ccc(O)cc1)=N2 | inactive
38 | CC(=O)OCC(=O)[C@@]12OC(C)(C)O[C@@H]1C[C@H]1[C@@H]3C[C@H](F)C4=CC(=O)C=C[C@]4(C)[C@@]3(F)[C@@H](O)C[C@@]12C | inactive
39 | NC(=O)Cn1c(=O)cc(CCN2CCN(c3nccc4sccc34)CC2)c2ccc(F)cc21 | inactive
40 | CSc1ccc(Oc2ccc(S(N)(=O)=O)cc2CN(C)C)cc1C | inactive
